The structures appear in SMILES notation. Where “and” joins values, the source holds several entries; their conditions need not be identical. Identical values can stand only once. The whole screen tested about 16,000 compounds, of which about 5,100 (32%) were called active. Roughly 25% stayed inconclusive and do not appear here. Some of the results follow. Unmarked numbers belong to inactive results. Calls follow the shape of the dose curve; as a rule, active = well fitted curve in the direction sought with a large enough effect; inconclusive = small, poorly fitted or top-dose-only effect, or effect the other way; inactive = no such curve, though single readings can be large or run the other way.
% is scaled to controls: 0 for no effect and ±100 for the full control effect.

In the assay the target is Cytochrome P450 3A4 (Homo sapiens) (UniProt P08684). Nature of the assay: Cytochrome panel assay with activity outcomes. The note with it: recombinant CYP, pro-luciferin dealkylation, luminescence, p450-cyp3a4; series mostly up to 57.1 µM; activity, negative = inhibition: at the top concentration.
Chain of Cytochrome P450 3A4 (Homo sapiens) (P08684 whole entry, looked up): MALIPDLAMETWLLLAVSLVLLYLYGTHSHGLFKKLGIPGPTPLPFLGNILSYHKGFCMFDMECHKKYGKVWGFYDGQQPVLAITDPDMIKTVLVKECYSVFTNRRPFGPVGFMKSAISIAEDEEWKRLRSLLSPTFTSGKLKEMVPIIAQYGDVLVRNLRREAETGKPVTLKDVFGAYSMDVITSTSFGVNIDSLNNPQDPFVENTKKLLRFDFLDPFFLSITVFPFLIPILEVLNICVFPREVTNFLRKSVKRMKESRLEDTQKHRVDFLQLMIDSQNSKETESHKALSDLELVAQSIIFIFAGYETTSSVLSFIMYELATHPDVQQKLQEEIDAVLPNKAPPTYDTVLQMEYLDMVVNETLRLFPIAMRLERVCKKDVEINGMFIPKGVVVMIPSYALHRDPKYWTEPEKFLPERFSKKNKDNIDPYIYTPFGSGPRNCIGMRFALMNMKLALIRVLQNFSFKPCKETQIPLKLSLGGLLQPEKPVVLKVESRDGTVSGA
In the case of `C/C(=N/NC(=O)c1cccs1)c1ccc(NC(=O)COc2ccc(Cl)cc2Cl)cc1`, the activity, negative = inhibition is -10.1% [at 2.29 µM]. The same measure, in the same setting: to `Cc1ccc(C2C(C(=O)c3ccco3)=C(O)C(=O)N2c2nnc(C)s2)cc1` (stereo not drawn) belongs -17.9%. In the case of `Nc1nc2c(c(=O)[nH]1)CN(CCCN1CCOCC1)CN2`, the activity, negative = inhibition is -5.39% [at 11.4 µM]. In the case of `COc1cc(-c2nnc(SCC(=O)Nc3ccc4c(c3)OCCO4)o2)cc(OC)c1OC`, the AC50 is 8.91 µM (active). Turning to `CCOC(=O)Cc1cc(=O)n2[nH]c(C)c(-c3ccccc3)c2n1`, the “activity, negative = inhibition” value was -6.13%. Same read-out and setting: for `O=C(O)/C=C\[C@H](O)c1ccc(Cl)cc1` the value was 2.09%.

With `Cn1c(SCC(=O)NC2CC2)nnc1-c1cccc(NC(=O)c2ccccc2F)c1`, the AC50 is 12.6 µM (active). Still for that read-out and setting: for `CN(C)c1ccc(-c2ccc3ncnc(N(C)C)c3c2)cc1` the value was 6.31 µM (active); for `FC(F)(F)c1cc(CN2CCCC3(CCNCC3)C2)cc(C(F)(F)F)c1`, 7.94 µM (active); for `CN(C)S(=O)(=O)c1ccc2c(c1)/C(=C/c1cc3c([nH]1)CCCC3)C(=O)N2`, 5.01 µM (active). With `CC(C)Oc1ccc2ccccc2c1C=O`, the activity, negative = inhibition is 6.45% [at 2.29 µM]. Same read-out and setting: to `S=C(S)NCCN1CCNCC1` belongs -13.6% [at 11.4 µM].

Consider `COc1ccc(-n2c(=O)c(-c3ccc(F)cc3)nc3cnc(N4CCOCC4)nc32)cc1`, for which the “activity, negative = inhibition” value is -15.1%. `Nc1ncnc2c([C@@H]3O[C@@H](CO)[C@H](O)[C@@H]3O)nsc12`: the activity, negative = inhibition was -0.156% [at 11.4 µM]. For `CCOC(=O)c1sc(NC(=O)CSc2nc(C)cc(C)n2)c(C#N)c1C`, the AC50 is 10 µM (active). In the case of `COc1ccc(OC)c(/C=N/NC(=O)c2csc3ccccc23)c1`, the activity, negative = inhibition was 3.57% [at 2.29 µM]. As to `COCCn1c(C)cc(C2=NNC(=Nc3ccc(F)cc3)SC2)c1C`, the activity, negative = inhibition is 15.3% [at 11.4 µM]. Regarding `Cc1cccc(C(=O)NC2CCN(C(=S)NCc3ccco3)CC2)c1`, the AC50 was 5.62 µM (active). In the case of `O=C(c1cnccn1)N1CCC2(CCCN(C(c3ccccc3)c3ccccc3)C2)CC1`, the concentration at half-maximal activity (AC50) was 1.58 µM (active).

Take `CC(C)(C)c1ccc(OCC(=O)O)c(Cl)c1`: the activity, negative = inhibition is -2.41% [at 11.4 µM]. `COc1ccc(OC)c2[nH]c(=O)c(CCNC(=O)c3ccc(S(=O)(=O)N4CCCC4)cc3)cc12`: the AC50 is 15.8 µM (active). Take `CN1C(=O)c2ccccc2C(C(=O)O)C1c1cn(C)c2ccccc12` (stereo not drawn): the activity, negative = inhibition was 7.7% [at 2.29 µM]. Turning to `O=C(Nc1ccc2c(c1)OCCO2)c1cc2sccc2n1Cc1ccccc1`, the concentration at half-maximal activity (AC50) is 6.31 µM (active). `Cc1ccc(OCCOCCn2ccnc2)c(Br)c1`: the AC50 is 0.562 µM (active). In the case of `O=C1C2[C@@H](c3ccccc3)N[C@@H](c3ccccc3)C1[C@H](c1ccccc1)N[C@H]2c1ccccc1`, the activity, negative = inhibition is 5.64% [at 11.4 µM]. On the same count and under the same terms, to `C[C@@H](c1ccccc1)N1C(=O)[C@H]2[C@@H]3[C@H](O)[C@H](O)CC(=O)[C@H]3CC[C@H]2C1=O` belongs -24.3% [at 11.4 µM] and -16.6% [at 11.4 µM]. Take `O=c1nc(-c2ccccc2)n(-c2ccccc2)c2ncccc12`: the “activity, negative = inhibition” value is -9.32%.

Regarding `O=C1CC(c2cccs2)c2cc3c(cc2N1)OCO3` (stereo not drawn), the AC50 is 7.08 µM (active). In the case of `CCC(C)(C(=O)NC1CCCC1)N(C(=O)c1ccccn1)c1ccccc1` (stereo not drawn), the AC50 is 5.01 µM (active).

`NCC(=O)Nc1ccc(Cl)cc1C(=O)c1ccc[nH]1`: the activity, negative = inhibition is -21.6% [at 11.4 µM]. Turning to `COc1ccc(-c2nc3cnc(OC)nc3n(Cc3cccc(OC)c3)c2=O)cc1`, the AC50 is 2.51 µM (active). As to `Clc1ccccc1NN(Cc1ccncc1)c1ccccc1Cl`, the concentration at half-maximal activity (AC50) is 0.251 µM (active). `CCOC(=O)c1sc(NC(=O)CSc2n[nH]c(-c3ccc(Cl)cc3Cl)n2)c(C#N)c1C`: the AC50 was 10 µM (active). Same read-out and setting: for `N#C[C@H](Cc1ccc(O)cc1)c1ccc(O)cc1` the value was 12.6 µM (active).

In the case of `COc1ccc(-c2nc3cnc(N4CCN(C)CC4)nc3n(C)c2=O)cc1`, the “activity, negative = inhibition” value is 18.8%. Still for that read-out and setting: to `S=c1c2[nH]cnc2ncn1CCSc1ncnc2nc[nH]c12` belongs -9.42% [at 11.4 µM]. For the molecule `Cc1ccc(NC(=O)CCN2C(=O)c3ccncc3C2=O)cc1`, the AC50 is 8.91 µM (active). `O=C1c2cccnc2C(O)N1C1CCCCC1` (stereo not drawn): the “activity, negative = inhibition” value is -14.1%. Turning to `COc1ccccc1OCc1ccc(C(=O)N(C)C)o1`, the activity, negative = inhibition was 4.32% [at 2.29 µM]. `COc1cccc([C@H](O)Cn2cc(-c3ccc(CON=C(C)C)cc3)nn2)c1`: the activity, negative = inhibition was -19.8% [at 11.4 µM]. The same measure, in the same setting: for `O=C(c1cc(-c2ccc(Cl)cc2Cl)on1)N1CCN(C(=O)c2ccco2)CC1` the value was 13.8%. For `CCNC(=O)c1c(NC(C)=O)sc2c1CCCC2`, the “activity, negative = inhibition” value was -23%.

Regarding `Cc1nn(Cc2ccc(Cl)cc2Cl)c(C)c1NC(=O)c1sc2ccccc2c1Cl`, the AC50 was 7.08 µM (active). On the same count and under the same terms, for `Cc1ccc(/C=N/NC(=O)CSc2nc3nc(C)cc(C)n3n2)cc1` the value was 15.8 µM (active).

As for `CCOC(=O)c1[nH]c2ccc(OC)cc2c1NC(=O)c1ccc2c(c1)OCO2`, the AC50 is 1.41 µM (active). `Cn1cccc1C(=O)N1CCC2(CC1)CCN(c1ccncc1)CC2`: the “activity, negative = inhibition” value was -27.5%. For `COc1ccccc1-c1cc(NCc2cnc(C)cn2)ncn1`, the “activity, negative = inhibition” value is -29.9%. Regarding `CC(=NC1CCCCC1)c1ccccc1O`, the activity, negative = inhibition is -3.59% [at 11.4 µM].

In general, AC50 refers to the midpoint of the concentration-response curve, whichever way the signal moves.

Values taken from PubChem BioAssay AID1851 (National Center for Advancing Translational Sciences (NCATS), 2009).
